Out of some 48,000 compounds screened, about 13,000 (27%) showed an effect of 50% or more. The list shows a part of the results.
Each compound was assayed on Wolbachia pipientis (assay: Anti-Wolbachia Cell-Based Screen). Settings: 5 µM.
Type: functional
Parameters: scale not given: in the data most compounds retested in dose-response had high values

| SMILES | Percent Effect [%] |
| --- | --- |
| Cc1c[nH]c(CN2CC[C@@]3(O)CCN(C(=O)C4CCCC4)C[C@H]3C2)n1 | 6.79 |
| Cc1ccc(C)c(CSc2nnc([C@@H](N)C(C)C)o2)c1.Cl | 118.1 |
| O=S(=O)(C1CC1)N1CCC(Cn2cccn2)CC1 | 1.748 |
| CCOc1ccc2[nH]c(=O)c(CN3CCC(O)CC3)cc2c1 | -5.024 |
| CC(C)COCC1CN(C(=O)c2cscn2)Cc2ncn(C)c21.O=C(O)C(F)(F)F (centres undefined) | 123.8 |
| Cc1cc(C)n(CC2CN(CC(=O)NC3(C#N)CCCC3)CCO2)n1 (centres undefined) | 97.92 |
| COc1cc(OC)cc(C(=O)NCCCNc2ncccn2)c1 | 15.23 |
| O=C(Cc1ccsc1)NCC1Cn2nnc(-c3ccoc3)c2CO1 (centres undefined) | -0.8336 |
| Cc1cc2cc(C(=O)N[C@@H]3CC[C@@H](N4CCNC(=O)C4)[C@@H]3O)ccc2o1 | 121.8 |
| Cc1ccc(-c2cc(C(=O)N3CCCC3c3cccnc3)[nH]n2)o1 (centres undefined) | -6.11 |
| CC(O)CN1CCC(CN(C)Cc2ccc(C#N)cc2)CC1 (centres undefined) | -6.641 |
| COc1cc(Cl)cc(C(=O)N2CCC3(CC2)CNC(=O)C3)c1 | -6.802 |
| CN(C)C(C(=O)NCC(F)(F)F)c1cccc(F)c1 (centres undefined) | -4.686 |
| O=C(NCc1nnc2n1CCC2)N1CCC2(CCCCC2)CC1 | 10.88 |
| CCc1cnc(NCC(c2cccnc2)N2CCOCC2)nc1 (centres undefined) | 1.67 |
| CCn1c(CN2CCOC(Cn3cncn3)C2)nc2cc(F)ccc21 (centres undefined) | 8.019 |
| CCCN(CCC)C(=O)CN1CCCC1C(=O)N(C)C (centres undefined) | 15.58 |
| Cc1ccc(OCc2nnc(SCC3CCCN(C)C3)o2)cc1 (centres undefined) | 8.956 |
| CC(=O)c1cccc(S(=O)(=O)N2CSCC2C(=O)NCC(F)(F)F)c1 (centres undefined) | 8.95 |
| COCCN(CCN(C)C)C(=O)NC1CC1 | -6.538 |
| O=C(O)C(F)(F)F.O=C(O)C(F)(F)F.O=C1CC[C@]2(CC[C@@H](NC3CCOC3)CC2)N1Cc1ccncc1 (some centres undefined) | -47.26 |
| COCCC(=O)N1C[C@@H]2COC[C@]2(COCc2cccnc2)C1 | -10.08 |

| SMILES | Percent Effect [%] |
| --- | --- |
| O=C(NC[C@H]1OC[C@@H]2CCN(C(=O)c3ccco3)C[C@@H]21)C1CC1 | -4.179 |
| Cc1nccn1CCC1CCCCN1C(=O)c1ccc(N(C)C)cc1 (centres undefined) | 11.5 |
| CN1CCN([C@@H]2CCN(C(N)=O)[C@H]2Cc2ccccc2)CC1 | -47.59 |
| COCCN1CCO[C@@H]2CN(C(=O)NCc3ccccc3)CC[C@@H]2C1.O=C(O)C(F)(F)F | -7.267 |
| COc1ccc2c(c1)C1(CCN(Cc3ccccn3)CC1)N(C)CC2.O=C(O)C(F)(F)F.O=C(O)C(F)(F)F | -3.791 |
| CS(=O)(=O)NC(=O)c1nnn(-c2ccccc2)c1C1CC1 | 97.89 |
| CC(C)Oc1ncccc1CNC(=O)c1ccco1 | 7.44 |
| Cc1nc(CN2CCN(CC3CCOC3)Cc3cccnc32)cs1.O=C(O)C(F)(F)F.O=C(O)C(F)(F)F.O=C(O)C(F)(F)F (centres undefined) | -0.3757 |
| Cn1ccnc1CN1CCC2(CC1)CCN(c1ccccc1)C2=O.O=C(O)C(F)(F)F | 113.1 |
| CC1CC2(CCN(C(=O)c3c[nH]cn3)CC2)c2ccccc21 (centres undefined) | 62.95 |
| Cc1cc2c(cc1CN1CCCCC1CCn1ccnc1C)OCO2 (centres undefined) | 17.86 |
| CNC(=O)N1CC[C@@H]2CN(Cc3ccccc3)S(=O)(=O)[C@@H]2CC1 | 102 |
| Cc1nc(CN2C(=O)C[C@@H]3[C@@H]2CCN3S(C)(=O)=O)cs1 | 77.62 |
| Cc1cccc(S(=O)(=O)NCc2cccc(CS(C)(=O)=O)c2)c1 | -26.55 |
| O=C(O)C1(Oc2ccc(Cl)cc2)CCN(C2CCOCC2)CC1 | 109.8 |
| Cc1cccc(S(=O)(=O)NCC2CCN(c3cnccn3)CC2)c1 | 113.6 |
| COC1CCN(C(=O)CC(C)(C)C)CC(=O)N(C)c2ccccc21 (centres undefined) | 108.9 |
| O=C1CN(C(=O)c2ccc(Cl)cc2)CC(O)CN1Cc1cccs1 (centres undefined) | 98.52 |
| c1cn(CCc2c[nH]cn2)c(-c2cc(CN3CCCC3)cs2)n1 | -0.5916 |
| CN(C)CCNC(=O)c1cnc2c(c1)nc(-c1ccccc1Cl)n2C | -9.554 |
| O=C(Cc1cnccn1)N1CCC(c2nccn2CC2CC2)CC1 | -28.72 |
| N[C@H]1CN(C(=O)c2ccc3[nH]c(CO)nc3c2)C[C@@H]1c1ccccc1 | 103.3 |

| SMILES | Percent Effect [%] |
| --- | --- |
| CN1CC(c2ccccc2)CC2(CCN(C(=O)c3ccccc3)CC2)C1 (centres undefined) | 1.137 |
| CCC(CC)n1nc(C)cc1NC(=O)C1CCCO1 (centres undefined) | 0.9599 |
| COCc1cncc2c1CCN(C(=O)c1cscn1)C2 | 104.1 |
| Cn1ccnc1CNC(=O)CCc1cccc(F)c1 | 127.3 |
| COC(=O)C(NC(=O)c1ccc(C)cc1C)c1cccnc1 (centres undefined) | 2.23 |
| CCOC(=O)[C@]12CCCN(Cc3ccco3)C[C@H]1CN(S(C)(=O)=O)C2.O=C(O)C(F)(F)F | 113.6 |
| CC(C)CCC(=O)N1CCN(C(=O)c2ccc3nccn3c2)CC1 | -6.791 |
| CC(C)(C#N)c1ccc(NS(=O)(=O)CC2CCCCO2)cc1 (centres undefined) | -23.28 |
| CCn1c(N)nc2cc(C(=O)NCCc3sccc3C)cnc21 | 9.086 |
| O=c1c2cnc(N3CCCC3)nc2ccn1-c1cccc(C(F)(F)F)c1 | 0.9271 |
| CCc1cnc(CN2C(=O)CC3(CCSC3)C2=O)o1 (centres undefined) | -1.105 |
| Cc1cc(C)n(CC2CN(CC3CCCC3)CCO2)n1 (centres undefined) | 115 |
| CCC(C)NC(=O)c1ccc(CNC(=O)CC(C)(C)C)cc1 (centres undefined) | 3.529 |
| O=C(CCc1cc(O)no1)N1CCCC(COc2ccc(F)cc2)C1 (centres undefined) | -11.68 |
| COc1ccc(S(=O)(=O)NCCC(O)c2cc(C)oc2C)c(C)c1 (centres undefined) | 2.617 |
| CS(=O)(=O)NC[C@H]1Cn2c(-c3ccc4c(c3)OCCO4)cnc2CO1 | -15.67 |
| OC(COCc1ccccc1F)CN1CCc2c(ncn2C2CC2)C1 (centres undefined) | -3.372 |
| COc1cccc(C(=O)Nc2cc(CC(C)C)nn2C)c1 | -2.904 |
| Cc1nc(CN2CCCN(C(=O)c3c(C)noc3C)CC2)cs1 | 14.06 |
| Cc1ccc(OCCCNC(=O)C(C)Sc2nncn2C)cc1 (centres undefined) | -12.11 |
| Oc1cc(CC2COCCN(CC3(O)CCOCC3)C2)ncn1 (centres undefined) | 130 |
| CNC(=O)c1cccnc1N1CCN(C/C=C/c2ccccc2)CC1 | 6.453 |

| SMILES | Percent Effect [%] |
| --- | --- |
| O=C(NCC(F)(F)F)C(c1cccnc1)N1CCCC1 (centres undefined) | -5.02 |
| COCCN1CCO[C@@H]2CN(Cc3ccccc3OC)C[C@@H]2C1.O=C(O)C(F)(F)F.O=C(O)C(F)(F)F | 1.646 |
| CCNC(c1ccc(C(C)C)cc1)c1cccnc1 (centres undefined) | 85.86 |
| Cc1cnn(CC2CN(CCCS(=O)(=O)N(C)C)CCO2)c1 (centres undefined) | 6.483 |
| CN(C)C(C(=O)NCCS(=O)(=O)N(C)C)c1cccc(F)c1 (centres undefined) | -10.76 |
| CC(=O)N1CCC(N2CCOC[C@H]2c2nc(-c3ccncc3)c[nH]2)CC1 | -16.93 |
| CC(C)Oc1ccccc1C(=O)NCCc1nncn1C | -7.55 |
| Cc1nc(CN(C)c2nccc(C(F)(F)F)n2)cs1 | -8.606 |
| Cc1nc2c(cc1C(=O)O)CCN(Cc1ccsc1)CC2.O=C(O)C(F)(F)F.O=C(O)C(F)(F)F | 107 |
| CNc1cnc(CC2COCCN(CCOc3ccccc3)C2)cn1 (centres undefined) | 158.8 |
| Cc1cc(F)c(C(C(=O)O)N2CCN(Cc3ccccn3)CC2)cc1Cl (centres undefined) | 7.172 |
| CCCN1C[C@H]2CC[C@@H]1CN(c1nnc(C(C)C)s1)C2 | 100.1 |
| O=C(Cn1nnc(-c2ccc(F)cc2)n1)N1CCOCC(O)C1 (centres undefined) | -9.782 |
| Nc1cc(CC2COc3ccccc3C2)ccn1 (centres undefined) | -18.54 |
| CCC(=O)N1CCC(c2nc(N3CCCC3)ncc2S(C)(=O)=O)CC1 | 99.88 |
| COCCC1(CNC(=O)NCC2CCCN(C)C2)CCCC1 (centres undefined) | 2.707 |
| Cc1cc(-c2cnc(N3CCSCC3)nc2-c2ccc(C)s2)on1 | 126.2 |
| CCCOc1ccc(CNC2CCCc3c2cnn3CC)cc1OC (centres undefined) | 1.181 |
| O=C(NC[C@H]1OC[C@@H](NCc2ccccn2)[C@@H]1O)c1ccc(F)cc1 | 4.298 |
| CN1[C@@H](CCC(=O)NCc2ccc(F)cc2)CNC(=O)[C@H]2NCC[C@H]21 | 3.15 |
| CN(C)CCNC(=O)c1ccc(OC2CCN(CC3CC3)CC2)c(Cl)c1 | 3.166 |
| CCOC(=O)CNC(=O)N1CCOC(CCc2ccccc2)C1 (centres undefined) | -4.892 |

| SMILES | Percent Effect [%] |
| --- | --- |
| Cc1cnn(CC2CCCN2CC(=O)Nc2cc(C)on2)c1 (centres undefined) | 104.6 |
| CN(Cc1ccc(F)c2cccnc12)C1CCS(=O)(=O)C1 (centres undefined) | 8.686 |
| CCNC(=O)NC(=O)CN(CC(C)O)c1ccccc1 (centres undefined) | -6.081 |
| O=C(c1c[nH]c(=O)[nH]1)N1CCCC2(CCC(=O)N(C3CCCC3)C2)C1 (centres undefined) | 5.666 |
| Cc1cnc(N)nc1NCCSCc1[nH]cnc1C | -14.55 |
| O=C(O)C(F)(F)F.c1ccc(CN2Cc3[nH]nc(COCC4CC4)c3C2)nc1 | -4.447 |
| O=C(NCCN1CCOCC1)c1cc(COc2ccccc2F)[nH]n1 | -10.47 |
| COCCN1CCOCC12CCN(c1nccs1)CC2.O=C(O)C(F)(F)F | 44.08 |
| CCCn1ncc(C(=O)N2CCN(C3Cc4ccccc4C3)CC2)c1C | 1.653 |
| CN(CCCNc1cc(N2CCCC2CO)ncn1)S(C)(=O)=O (centres undefined) | -14.7 |
| CC(C)(CO)CNC(=O)c1ccnn1-c1ccc2ccccn12 | -11.35 |
| CC(C)n1ccnc1CN1CCOC(CCc2ccccc2)C1 (centres undefined) | -13.14 |
| Cc1oc(C(=O)O)cc1S(=O)(=O)Nc1cc(Cl)ccc1F | 4.903 |
| Cc1ccc(CN(CC(=O)N2CCOC(C)C2)C2CC2)cc1 (centres undefined) | 133.3 |
| CCc1nnc2n1CCN(c1nc3ccccc3o1)C2 | -17.82 |
| CC(C)=CCN1CCN(Cc2ncc[nH]2)[C@H]2CS(=O)(=O)C[C@H]21 | -11 |
| Cc1ncsc1C(=O)NCCn1nc2ccccn2c1=O | -10.37 |
| Cc1ccc(N(CCC#N)C(=O)CN2CCCC2c2cccs2)cc1 (centres undefined) | -26.13 |
| CCSc1ncc(CN2CCN(c3ncc(C)c(N)n3)CC2)cn1 | -0.8762 |
| O=C(NCC(O)c1ccc(F)c(F)c1)c1cccnc1O (centres undefined) | -2.059 |
| COc1ccc(-n2ccnc2-c2cnc(N(C)C)nc2)cc1OC | -6.365 |

— ChEMBL document CHEMBL3988442, “University of Dundee, Small-Polar-MMV Screening Library” (2021)
